Consider 20 compounds from PubChem BioAssay.

Test [1] is described as follows: antimalarial activity against Dd2 strain (AID 2302;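 active means growth inhibition above 50% at the single 2 µM test dose, taken to imply half-maximal potency below 2 µM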;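 further: 0% = DMSO untreated growth and 100% = chloroquine plus artemisinin killed control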). The following applies: P. falciparum Dd2 in RBCs, LDH growth readout, 72 h; at 2 µM; hits give high values.
Test [2] can be described thus: HepG2 cytotoxicity, primary screen, cytotoxicity control for P. falciparum antimalarial project, cell-based, ATP luminescence (AID 2303;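 active means inhibition above 50%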;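 further: 0% = DMSO wells and 100% = digitonin-killed cells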). The following applies: HepG2 viability, 24-48 h, at 10 µM, hits give high values.
The target of test [3] is L-lactate dehydrogenase (Plasmodium falciparum (isolate CDC / Honduras)) (UniProt Q27743). The test is described as follows: PfLDH activity inhibition – cell lysate, 3D7 strain, counter-screen for P. falciparum growth inhibition project (AID 2304).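 Further: 0% = vehicle and 100% = reference inhibitor.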 The following applies: P. falciparum 3D7 crude extract, LDH APAD/NBT absorbance; at 2 µM; hits give high values.
Test [4] in a line: inhibition of 3D7 malaria parasite growth – strain 3D7 (AID 2306).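 Further: 0% = DMSO wells and 100% = chloroquine plus artemisinin control wells.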 The following applies: P. falciparum 3D7 erythrocytic growth, LDH absorbance, 72 h; at 2 µM; hits give high values.
In test [5] the target is Calcium-dependent protein kinase 1 (Plasmodium falciparum (isolate 3D7)) (UniProt P62344). The test is described as follows: PfCDPK1 kinase inhibitors, biochemical, TCAMS library (AID 1159585; cut-off not given, nearly all actives have IC50 up to about 0.98 µM;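 further: inhibitors leave more ATP so luminescence rises with inhibition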). Conditions: recombinant PfCDPK1, Kinase-Glo ATP depletion luminescence.
Test [6] has as its target Plasmodium falciparum protein kinase 6 (PK6, PF3D7_1337100) (UniProt Q8IDW1). The experiment in a line: PfPK6 kinase inhibitors, biochemical, TCAMS library (AID 1159586). Conditions: recombinant PfPK6, Kinase-Glo ATP depletion luminescence.
In test [7] the target is Protein kinase 7 (PK7), Plasmodium falciparum 3D7 (PF3D7_0213400) (UniProt Q7YTF7). The experiment in a line: inhibition of Plasmodium PK7 catalytic activity – biochemical, TCAMS antimalarial set, Kinase-Glo luminescence (AID 1159587). Conditions: recombinant PfPK7, Kinase-Glo ATP depletion luminescence. A general note: Kinase-Glo measures the ATP left after a reaction by luminescence.

Test [8] deals with Calcium-dependent protein kinase 4 (Plasmodium falciparum (isolate 3D7)) (UniProt Q8IBS5). The experiment in a line: PfCDPK4 kinase inhibitors, biochemical, TCAMS library (AID 1159588; cut-off not given, nearly all actives have IC50 up to about 0.91 µM). Conditions: recombinant PfCDPK4, Kinase-Glo ATP depletion luminescence.

The structures appear in SMILES notation. Unmarked numbers belong to inactive results. For some of these results: Results with a measured potency or affinity are listed apart. Active and inactive are the calls of the source. Unless noted, how the calls were made is not given here.

Sequence of Protein kinase 7 (PK7), Plasmodium falciparum 3D7 (PF3D7_0213400) (Q7YTF7 1-343): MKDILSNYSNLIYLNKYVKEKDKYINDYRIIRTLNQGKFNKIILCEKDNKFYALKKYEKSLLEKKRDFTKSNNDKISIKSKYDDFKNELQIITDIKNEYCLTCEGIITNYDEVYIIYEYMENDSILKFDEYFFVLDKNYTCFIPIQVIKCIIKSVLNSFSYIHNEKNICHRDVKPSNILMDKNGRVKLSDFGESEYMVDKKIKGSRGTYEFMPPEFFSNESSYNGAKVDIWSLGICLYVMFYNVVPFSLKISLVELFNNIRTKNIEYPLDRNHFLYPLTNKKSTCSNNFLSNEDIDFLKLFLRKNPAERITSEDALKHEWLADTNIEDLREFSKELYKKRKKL
Sequence of Plasmodium falciparum protein kinase 6 (PK6, PF3D7_1337100) (Q8IDW1 1-305): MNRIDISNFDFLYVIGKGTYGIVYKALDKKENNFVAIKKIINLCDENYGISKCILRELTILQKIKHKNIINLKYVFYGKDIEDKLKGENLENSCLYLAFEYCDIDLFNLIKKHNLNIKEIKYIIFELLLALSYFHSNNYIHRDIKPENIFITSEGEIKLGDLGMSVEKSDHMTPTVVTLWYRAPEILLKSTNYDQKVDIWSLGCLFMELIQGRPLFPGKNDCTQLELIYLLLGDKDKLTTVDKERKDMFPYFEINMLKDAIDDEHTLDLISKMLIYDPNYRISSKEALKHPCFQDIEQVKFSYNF
Sequence of L-lactate dehydrogenase (Plasmodium falciparum (isolate CDC / Honduras)) (Q27743 whole entry, looked up): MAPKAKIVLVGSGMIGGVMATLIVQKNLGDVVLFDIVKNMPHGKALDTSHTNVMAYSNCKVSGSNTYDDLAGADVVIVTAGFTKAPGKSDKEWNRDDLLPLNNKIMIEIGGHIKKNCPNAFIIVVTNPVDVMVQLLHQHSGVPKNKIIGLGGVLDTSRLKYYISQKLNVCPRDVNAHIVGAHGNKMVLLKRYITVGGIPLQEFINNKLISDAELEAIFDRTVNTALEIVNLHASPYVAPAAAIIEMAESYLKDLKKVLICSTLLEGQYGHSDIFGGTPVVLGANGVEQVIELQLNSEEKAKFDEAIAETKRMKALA
Sequence of Calcium-dependent protein kinase 1 (Plasmodium falciparum (isolate 3D7)) (P62344 whole entry, looked up): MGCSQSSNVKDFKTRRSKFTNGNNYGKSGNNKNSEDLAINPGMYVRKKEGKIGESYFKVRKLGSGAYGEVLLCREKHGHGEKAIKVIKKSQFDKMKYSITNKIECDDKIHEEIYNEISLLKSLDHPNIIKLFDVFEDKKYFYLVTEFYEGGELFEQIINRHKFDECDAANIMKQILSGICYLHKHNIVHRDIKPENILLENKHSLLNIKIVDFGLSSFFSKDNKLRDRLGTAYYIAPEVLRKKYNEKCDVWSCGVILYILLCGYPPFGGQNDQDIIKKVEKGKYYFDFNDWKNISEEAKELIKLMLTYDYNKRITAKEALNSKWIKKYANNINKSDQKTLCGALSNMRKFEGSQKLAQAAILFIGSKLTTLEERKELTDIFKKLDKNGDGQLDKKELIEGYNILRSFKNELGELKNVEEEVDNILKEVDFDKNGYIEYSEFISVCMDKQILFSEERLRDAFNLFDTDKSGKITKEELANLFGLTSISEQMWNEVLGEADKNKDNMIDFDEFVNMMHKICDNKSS
Sequence of Calcium-dependent protein kinase 4 (Plasmodium falciparum (isolate 3D7)) (Q8IBS5 whole entry, looked up): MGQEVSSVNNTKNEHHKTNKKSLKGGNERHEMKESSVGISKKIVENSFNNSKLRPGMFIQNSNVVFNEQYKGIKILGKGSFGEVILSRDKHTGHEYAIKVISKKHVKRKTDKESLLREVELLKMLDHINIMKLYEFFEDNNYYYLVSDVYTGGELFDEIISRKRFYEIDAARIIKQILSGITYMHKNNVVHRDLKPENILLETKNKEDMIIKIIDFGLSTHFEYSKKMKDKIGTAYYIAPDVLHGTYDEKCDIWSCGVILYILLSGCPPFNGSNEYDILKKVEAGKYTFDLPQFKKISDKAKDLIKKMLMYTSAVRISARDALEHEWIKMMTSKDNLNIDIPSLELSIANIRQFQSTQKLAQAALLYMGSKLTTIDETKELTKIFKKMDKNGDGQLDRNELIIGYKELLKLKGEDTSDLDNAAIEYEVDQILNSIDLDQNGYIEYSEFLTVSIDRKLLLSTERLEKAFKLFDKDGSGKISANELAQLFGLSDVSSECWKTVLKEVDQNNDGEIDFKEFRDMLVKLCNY

As to `CC(C)N(C(=O)CSc1nc2cc(Cl)ccc2c(=O)n1Cc1ccccc1)C(C)C`, the results for the growth inhibition in test [1] and in test [4] were 97% (active) and 100% (active), respectively. The figures for the inhibition in test [2] and in test [3] were -14% and -5%, respectively. For the same compound, the result in test [5], in test [6], in test [7] and in test [8] was inactive.
Take `COc1cc2nc(N3CCC(CNC(=O)c4cccc5cccnc45)CC3)nc(N)c2cc1OC`: the results for the growth inhibition in test [1] and in test [4] were 33% and 99% (active), respectively. In addition, the inhibition (in general, the relative decrease from the control value, in per cent) was 34% in test [2] and -2% in test [3]. The result in test [5], in test [6], in test [7] and in test [8] was inactive.
As to `NC1=NC(Cc2ccccc2)(c2ccncc2)C(=O)N1CCCc1ccccc1` (stereo not given), the growth inhibition in test [1] is 1%; in test [4], 86% (active). The values for the inhibition in test [2] and in test [3] were 1% and 3%, respectively. Besides, the result in test [5], in test [6], in test [7] and in test [8] was inactive.
`Cc1ccc(O)c(C(=O)c2cc(C(=O)Nc3ccccc3C)c(=O)n(-c3ccccc3C)c2)c1`: the growth inhibition in test [1] was 81% (active); in test [4], 98% (active). Also, the inhibition in test [2] is -15%; in test [3], -8%. Also, the result in test [5], in test [6], in test [7] and in test [8] was inactive.
With `C=CCn1c(Sc2ccc(C#N)c([N+](=O)[O-])c2)nnc1-c1ccc(Cl)cc1`, the growth inhibition in test [1] is 85% (active); in test [4] it was 97% (active). Besides, the inhibition in test [2] is 13%; in test [3], 3%. Further, the outcome in test [5], in test [6], in test [7] and in test [8] was inactive.
For the compound `Cc1ccc(NC(=O)c2cccc(N3CCN(c4ccncc4)CC3)c2)cc1F`, the values for the growth inhibition in test [1] and in test [4] were 72% (active) and 101% (active), respectively. Also, the inhibition in test [2] is 43%; in test [3], -1%. Besides, the outcome in test [5], in test [6], in test [7] and in test [8] was inactive.
Regarding `COc1ccc(C(c2ccc(N(C)C)cc2)c2ccc(N(C)C)cc2)cc1`, the growth inhibition in test [1] is 99% (active); in test [4] it was 101% (active). For the same compound, the inhibition in test [2] was 72% (active); in test [3], 1%. The result in test [5], in test [6], in test [7] and in test [8] was inactive.
Take `Cc1nnsc1C(=O)Nc1cccc(-c2ccc(-c3nc4ccc(F)cc4[nH]3)cc2)c1`: the growth inhibition in test [1] is 89% (active); in test [4] it was 100% (active). In addition, the figures for the inhibition in test [2] and in test [3] were 51% (active) and 4%, respectively. Also, the result in test [5], in test [6], in test [7] and in test [8] was inactive.
With `COc1cc2c(cc1C(F)(F)F)N(C(=O)Nc1cc(F)cc(-c3cccnn3)c1)CC2`, the growth inhibition in test [1] is 34%; in test [4], 90% (active). For the same compound, the values for the inhibition in test [2] and in test [3] were 21% and 6%, respectively. Also, the outcome in test [5], in test [6], in test [7] and in test [8] was inactive.
Turning to `N#Cc1ccc(N2CCN(Cc3ccc(-c4ccc(-c5nc6ccc(C(F)(F)F)cc6[nH]5)s4)cc3)CC2)nc1`, the growth inhibition in test [1] is 73% (active); in test [4] it was 100% (active). In addition, the inhibition in test [2] is 13%; in test [3], 4%. Besides, the result in test [5], in test [6], in test [7] and in test [8] was inactive.
As to `OC(COc1ccccc1-c1nc2ccccc2o1)CN1CCCN(CCc2ccccc2)CC1` (stereo not given), the growth inhibition in test [1] was 2%; in test [4] it was 97% (active). For the same compound, the inhibition in test [2] was 39%; in test [3], -5%. The result in test [5], in test [6], in test [7] and in test [8] was inactive.
Take `O=C(Nc1ccc(C(F)(F)F)cc1)NC1CCN(c2ccnc3cc(Cl)ccc23)C1` (stereo not given): the growth inhibition in test [1] was 99% (active); in test [4], 102% (active). Further, the inhibition in test [2] was 20%; in test [3], -2%. The result in test [5], in test [6], in test [7] and in test [8] was inactive.
For `CCOc1ccnc(=O)[nH]1`, the growth inhibition in test [1] was 95% (active); in test [4], 97% (active). Also, the results for the inhibition in test [2] and in test [3] were -4% and 5%, respectively. Moreover, the result in test [5], in test [6], in test [7] and in test [8] was inactive.
Consider `C[C@@H](Nc1nc(NCc2ccccc2)c2sccc2n1)c1ccccc1`, for which the figures for the growth inhibition in test [1] and in test [4] were 75% (active) and 91% (active), respectively. Further, the figures for the inhibition in test [2] and in test [3] were 31% and -4%, respectively. Moreover, the outcome in test [5], in test [6], in test [7] and in test [8] was inactive.
With `CN=C(N)c1ccc(NC(=O)c2ccc(C(=O)Nc3ccc(C(N)=NC)cc3)cc2)cc1`, the growth inhibition is 91% (active) in test [1] and 96% (active) in test [4]. Also, the values for the inhibition in test [2] and in test [3] were 6% and 0%, respectively. The result in test [5], in test [6], in test [7] and in test [8] was inactive.
`COc1ccc(-c2cn3c(C(=O)Nc4ccccc4Cl)c(-c4ccccc4)c4c3n2CCCC4)cc1`: the growth inhibition in test [1] was 1%; in test [4], 100% (active). The inhibition in test [2] is 7%; in test [3] it was -4%. Besides, the result in test [5], in test [6], in test [7] and in test [8] was inactive.
Regarding `C=C[C@H]1CN(CCCCCCC)CC[C@H]1CC(=O)Nc1cnnc2ccc(OC)cc12`, the values for the growth inhibition in test [1] and in test [4] were 100% (active) and 101% (active), respectively. The inhibition was 12% in test [2] and 3% in test [3]. In addition, the outcome in test [5], in test [6], in test [7] and in test [8] was inactive.
`O=C(/C=C/c1ccc(Cl)c(Cl)c1)NCCCCCCN1CCCN(C(=O)Nc2cccc(Cl)c2)CC1`: the growth inhibition is 2% in test [1] and 94% (active) in test [4]. Also, the inhibition in test [2] was 26%; in test [3], 0%. The outcome in test [5], in test [6], in test [7] and in test [8] was inactive.
For the compound `CCCCCc1cc(OC(C)=O)c2c(c1)OC(C)(C)C=C2C1=CCN(Cc2ccccc2)CC1`, the growth inhibition in test [1] is 88% (active); in test [4], 97% (active). The inhibition in test [2] was 14%; in test [3] it was -3%. Also, the result in test [5], in test [6], in test [7] and in test [8] was inactive.
For `CC(=O)NC1=NC(C)(C)N(OCCCOc2ccc(Cl)c(Cl)c2)C(NC(C)=O)=N1`, the growth inhibition in test [1] was 94% (active); in test [4], 96% (active). In addition, the figures for the inhibition in test [2] and in test [3] were 65% (active) and 0%, respectively. Moreover, the outcome in test [5], in test [6], in test [7] and in test [8] was inactive.
